According to PubChem BioAssay AID493231 (Broad Institute, 2011):
Measured potencies and affinities stand elsewhere. Active and inactive are the calls of the source. How the calls were made is not given here.

The compounds below were run against Acyl-homoserine lactone acylase PvdQ (Pseudomonas aeruginosa (strain ATCC 15692 / DSM 22644 / CIP 104116 / JCM 14847 / LMG 12228 / 1C / PRS 101 / PAO1)) (UniProt Q9I194) (assay: PvdQ acylase enzyme activity blockers – biochemical, fluorescence, plate reader and imaging, cherry-picks, dose response (AID 493231;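 further: more negative values mean stronger inhibition of the acylase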)). Settings: purified PvdQ acylase, fluorogenic substrate; series mostly up to 10 µM.
Chain of Acyl-homoserine lactone acylase PvdQ (Pseudomonas aeruginosa (strain ATCC 15692 / DSM 22644 / CIP 104116 / JCM 14847 / LMG 12228 / 1C / PRS 101 / PAO1)) (Q9I194 whole entry, looked up): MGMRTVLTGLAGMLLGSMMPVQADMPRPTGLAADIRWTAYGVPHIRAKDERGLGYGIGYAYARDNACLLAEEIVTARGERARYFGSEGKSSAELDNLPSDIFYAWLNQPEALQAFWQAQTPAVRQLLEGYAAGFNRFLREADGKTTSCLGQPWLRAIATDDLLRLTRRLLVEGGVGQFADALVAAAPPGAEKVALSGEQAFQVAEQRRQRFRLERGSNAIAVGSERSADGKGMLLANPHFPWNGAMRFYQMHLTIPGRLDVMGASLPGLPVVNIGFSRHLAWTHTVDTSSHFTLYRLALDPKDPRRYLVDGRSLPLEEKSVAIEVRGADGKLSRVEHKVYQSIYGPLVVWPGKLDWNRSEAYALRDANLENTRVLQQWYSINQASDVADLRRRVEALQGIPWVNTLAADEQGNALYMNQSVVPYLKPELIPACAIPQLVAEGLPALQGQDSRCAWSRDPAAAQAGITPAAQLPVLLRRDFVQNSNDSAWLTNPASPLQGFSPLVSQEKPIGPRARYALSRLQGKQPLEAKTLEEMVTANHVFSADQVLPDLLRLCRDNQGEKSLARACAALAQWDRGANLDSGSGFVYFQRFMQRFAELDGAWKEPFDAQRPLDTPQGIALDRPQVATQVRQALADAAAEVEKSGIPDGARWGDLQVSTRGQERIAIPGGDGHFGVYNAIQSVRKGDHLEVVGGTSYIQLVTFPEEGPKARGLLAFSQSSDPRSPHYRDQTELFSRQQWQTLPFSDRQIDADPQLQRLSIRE

outcome, inactive:
N#Cc1cc([N+](=O)[O-])ccc1Oc1cccc(/C=N/NC(=O)c2cccc(Cl)c2)c1, Cc1cccc(Nc2nnc(SCC(=O)c3c(N)n(C4CC4)c(=O)[nH]c3=O)s2)c1, NC(=O)c1ncn([C@@H]2O[C@H](CNCc3ccc(-c4cc(C(F)(F)F)ccc4Cl)o3)[C@@H](O)[C@H]2O)n1, Cc1ccc(C(=O)/C=C/Nc2cccc([N+](=O)[O-])c2)o1, CC1=C(C(=O)Nc2ccccc2)C(c2coc3ccccc3c2=O)C2=C(CCCC2=O)N1 (stereo unspecified), CCSc1ccc(-c2cccc([N+](=O)[O-])c2)nn1, COc1cccc(CN(C)CC(=O)NNC(=O)c2ccc(Cl)cc2)c1, Clc1ccc2nc3c4ccccc4cnn3c2c1, O=C(O)c1cc2nccc(-c3ccco3)n2n1, COc1ccc(CC(=O)NNC(=S)NCC2CC2)cc1OC, CC1(OC(=O)CCc2ccccc2)C(=O)C=C2C=C(c3ccc(C#N)cc3)N(Cc3ccccc3)C=C2C1=O (stereo unspecified), COCC(=O)Oc1c(S(=O)(=O)c2ccc(C)cc2)c(C)nn1-c1ccccc1, Nc1nc(-c2ccc(Cl)cc2)nn1C(=O)c1ccco1, COCC(=O)N1CCC(Oc2ccc(C(=O)NCCc3ccncc3)cc2)CC1, COc1ccc(Cl)cc1C(=O)Nc1ccc(N(C)C(C)=O)cc1, CN(C(=O)CCn1c(=S)oc2ccccc21)c1ccc(F)cc1
